Reference: PubChem BioAssay (NCATS)
Inconclusive results are not listed. Activity calls are given as the source filed them. Calls follow the shape of the dose curve; as a rule, active = well fitted inhibition curve with a large enough effect; inconclusive = small, poorly fitted or top-dose-only effect; inactive = flat fitted curve, though single readings scatter.

Tests used:
Assay in all cases: qHTS profiling for inhibitors of Plasmodium falciparum proliferation (AID 504749); also: nearly all actives have a fitted effect of over 60% in size
CP260 = conditions: P. falciparum in erythrocytes, SYBR Green DNA, 72 h; series mostly up to 28.7 µM
Outline: (§1)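 Three-day growth assay of blood-stage parasites in erythrocytes (0.3% parasitemia, 2.5% hematocrit) at 37 C, 5% CO2, quantified by SYBR Green DNA staining after overnight detergent lysis.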

CP262 = conditions: P. falciparum in erythrocytes, SYBR Green DNA, 72 h; series mostly up to 28.7 µM
Outline: as §1

CP265 = conditions: P. falciparum in erythrocytes, SYBR Green DNA, 72 h; series mostly up to 12.8 µM
Outline: as §1

CP268 = conditions: P. falciparum in erythrocytes, SYBR Green DNA, 72 h; series mostly up to 28.7 µM
Outline: as §1

CP269 = conditions: P. falciparum in erythrocytes, SYBR Green DNA, 72 h; series mostly up to 28.7 µM
Outline: as §1

CP286 = conditions: P. falciparum in erythrocytes, SYBR Green DNA, 72 h; series mostly up to 28.7 µM
Outline: as §1

CP291 = conditions: P. falciparum in erythrocytes, SYBR Green DNA, 72 h; series mostly up to 28.7 µM
Outline: as §1

CP297 = conditions: P. falciparum in erythrocytes, SYBR Green DNA, 72 h; series mostly up to 28.7 µM
Outline: as §1

CP305 = conditions: P. falciparum in erythrocytes, SYBR Green DNA, 72 h; series mostly up to 28.7 µM
Outline: as §1

CP315 = conditions: P. falciparum in erythrocytes, SYBR Green DNA, 72 h; series mostly up to 28.7 µM
Outline: as §1

CP325 = conditions: P. falciparum in erythrocytes, SYBR Green DNA, 72 h; series mostly up to 28.7 µM
Outline: as §1

CP329 = conditions: P. falciparum in erythrocytes, SYBR Green DNA, 72 h; series mostly up to 28.7 µM
Outline: as §1

CP335 = conditions: P. falciparum in erythrocytes, SYBR Green DNA, 72 h; series mostly up to 12.8 µM
Outline: as §1

DFO2036 = conditions: P. falciparum in erythrocytes, SYBR Green DNA, 72 h; series mostly up to 28.7 µM
Outline: as §1

DIV14 = conditions: P. falciparum in erythrocytes, SYBR Green DNA, 72 h; series mostly up to 28.7 µM
Outline: as §1

DIV30 = conditions: P. falciparum in erythrocytes, SYBR Green DNA, 72 h; series mostly up to 28.7 µM
Outline: as §1

Dd2 = conditions: P. falciparum in erythrocytes, SYBR Green DNA, 72 h; series mostly up to 28.7 µM
Outline: as §1

ECU = conditions: P. falciparum in erythrocytes, SYBR Green DNA, 72 h; series mostly up to 28.7 µM
Outline: as §1

FAB9 = conditions: P. falciparum in erythrocytes, SYBR Green DNA, 72 h; series mostly up to 28.7 µM
Outline: as §1

GB4 = conditions: P. falciparum in erythrocytes, SYBR Green DNA, 72 h; series mostly up to 28.7 µM
Outline: as §1

HB3 = conditions: P. falciparum in erythrocytes, SYBR Green DNA, 72 h; series mostly up to 28.7 µM
Outline: as §1

ICS = conditions: P. falciparum in erythrocytes, SYBR Green DNA, 72 h; series mostly up to 28.7 µM
Outline: as §1

JCK = conditions: P. falciparum in erythrocytes, SYBR Green DNA, 72 h; series mostly up to 28.7 µM
Outline: as §1

N140 = conditions: P. falciparum in erythrocytes, SYBR Green DNA, 72 h; series mostly up to 28.7 µM
Outline: as §1

P93_24 = conditions: P. falciparum in erythrocytes, SYBR Green DNA, 72 h; series mostly up to 28.7 µM
Outline: as §1

P94_40 = conditions: P. falciparum in erythrocytes, SYBR Green DNA, 72 h; series mostly up to 28.7 µM
Outline: as §1

PAD = conditions: P. falciparum in erythrocytes, SYBR Green DNA, 72 h; series mostly up to 28.7 µM
Outline: as §1

PC26 = conditions: P. falciparum in erythrocytes, SYBR Green DNA, 72 h; series mostly up to 28.7 µM
Outline: as §1

TAB109 = conditions: P. falciparum in erythrocytes, SYBR Green DNA, 72 h; series mostly up to 12.8 µM
Outline: as §1

TAB113 = conditions: P. falciparum in erythrocytes, SYBR Green DNA, 72 h; series mostly up to 28.7 µM
Outline: as §1

TAB165 = conditions: P. falciparum in erythrocytes, SYBR Green DNA, 72 h; series mostly up to 28.7 µM
Outline: as §1

W2 = conditions: P. falciparum in erythrocytes, SYBR Green DNA, 72 h; series mostly up to 12.8 µM
Outline: as §1

Measured: Potency
Potency is read from the fitted curve at half-maximal effect.

O=[As]O[As]=O (configuration not stated)
inactive: CP262
active: CP260 6.31 µM | CP265 12.6 µM | CP268 15.1 µM | CP269 6.01 µM | CP286 8.91 µM | CP291 6.75 µM | CP297 9.53 µM | CP305 8.49 µM | CP315 13.5 µM | CP325 6.75 µM | CP329 15.1 µM | CP335 7.57 µM | DFO2036 12.6 µM | DIV14 6.01 µM | DIV30 8.49 µM | Dd2 7.94 µM | ECU 8.91 µM | FAB9 11.2 µM | GB4 8.49 µM | HB3 11.2 µM | ICS 7.08 µM | JCK 11.2 µM | N140 7.94 µM | P93_24 5.01 µM | P94_40 7.08 µM | PAD 8.91 µM | PC26 15.1 µM | TAB109 7.08 µM | TAB113 7.94 µM | TAB165 6.31 µM | W2 4.26 µM
